Compound activity: PubChem BioAssay, ICCB-Longwood Screening Facility, Harvard Medical School
Many of the other results were omitted from the sample, so hits are more common in it than they were.
VACV E9 pol inh – blocks vaccinia virus processive DNA synthesis; actives 0.94% (n = 46,000); normalized absorbance, % (concentration not given with the values); in vitro processive DNA synthesis, absorbance read-out; active compounds read low; in the data active means normalized absorbance mostly below about 85%, no sharp cut-off; inactive means mostly above about 86%
Numbers without * were called inactive; ! = not confirmed by another sample.

SMILES | VACV E9 pol inh
Cc1cc(=O)oc2cc(OCC(=O)c3ccccc3F)ccc12 | 91.8
CCc1nc2c(cnn2-c2ccc(F)cc2)c(=O)n1-c1ccc(OC)c(Cl)c1 | 101.8
CC1NC(=O)C(C#N)=C(SCc2ccccc2)S1 (stereo not drawn) | 62.9*
CN1CN=C(SCc2ccc(Cl)c(Cl)c2)NC1 | 64.6
COc1ccc(OCCCC(=O)Nc2ccc(S(=O)(=O)Nc3nccs3)cc2)cc1 | 100.2
CN(C)CCOC(=O)c1ccc2[nH]c3c(c2c1)CSCC3 | 57.5*
N#Cc1c(N)nc(SCc2ccccc2)c(C#N)c1-c1ccccc1 | 83.0*
O=C(Cc1cccc2ccccc12)Nc1ccc(I)cc1 | 96.3
CSCCC(C(=O)O)N1C(=O)CSC1=S (stereo not drawn) | 88.4
Cc1cccn2cc(-c3cccc(NC(=O)CCC(=O)O)c3)nc12 | 99.4
Oc1ccccc1-n1cccc1 | 96.8
Cc1ccc2oc(-c3ccc(Cl)cc3)cc(=O)c2c1 | 108.1
O=C(O)c1[nH]c2ccccc2c1CNCc1ccccc1 | 101.8
CC1CN(C(c2ccccc2)c2sc3ncnn3c2O)CC(C)O1 (stereo not drawn) | 106.1
CNCC(O)Cn1c2ccccc2c2ccccc21 (stereo not drawn) | 77.6*
CN(C)S(=O)(=O)c1ccc(C(=O)Nc2nccs2)cc1 | 96.9
O=C(CNC(=O)c1cccs1)NCc1cccs1 | 108.0
CCOC(=O)c1cc(-c2ccccc2)n(-c2ccc(C(=O)O)cc2)c1C | 60.6*
CC(C)NC(=O)c1cc2c(s1)CCC2 | 100.9
NC(=O)c1ccccc1N=c1cc(-c2ccccc2)oc2ccc(Cl)cc12 | 99.8
CNC(=O)CCCc1nc(-c2ccccc2)no1 | 100.7
CCC(CO)Nc1nc(C)nc2sc3c(c12)CCCC3 (stereo not drawn) | 101.9
CCN(CC)S(=O)(=O)c1ccc(C(=O)Nc2nccs2)cc1 | 85.6*
Cc1cc2nc(-c3ccc(Cl)nc3)[nH]c2cc1C | 100.8
COc1ccc(O)c(C=Nc2cc(C(F)(F)F)ccc2Oc2ccccc2)c1 | 98.1
SMILES | VACV E9 pol inh
CSCCC(C(=O)O)n1c(O)c(/C=C2\C=Nc3ccccc32)sc1=S (stereo not drawn) | 78.0*
COc1ccc2c(c1)c(C(=O)CSc1ccccc1)c(C)n2C | 94.7
Cc1cccc(-n2nc3c(c2NC(=O)C2CC2)CSC3)c1 | 98.4
O=C(Cc1cccc2ccccc12)N1CCN(c2cccc(C(F)(F)F)c2)CC1 | 96.0
CCOC(=O)c1c2ccc(O)cc2n2ccccc12 | 74.8*
Cc1ccc(C)n1C(CC(=O)O)c1ccc2c(c1)OCO2 (stereo not drawn) | 72.1
CCc1ccc(/C=C2/C(=O)N(c3ccccc3)N=C2C)cc1 | 91.6
Oc1ccc(Br)cc1C=Nc1cc2c(cc1Br)OCCO2 | 99.8
NC[C@@H]1O[C@H](O[C@H]2[C@@H](O)[C@H](O[C@@H]3[C@@H](O)[C@H](N)C[C@H](N)[C@H]3O[C@@H]3O[C@H](CO)[C@@H](O)C[C@H]3N)O[C@@H]2CO)[C@H](N)[C@@H](O)[C@@H]1O[C@H]1O[C@H](CO)[C@@H](O)[C@H](O)[C@@H]1O | 100.0
N=c1n(CCOc2ccccc2)c2ccccc2n1Cc1ccccc1 | 99.9
Cc1ccccc1NC(=O)CC(NCc1ccccc1)C(=O)O (stereo not drawn) | 103.0
CC1C(=O)C(C)C(c2ccccc2)NC1c1ccccc1 (stereo not drawn) | 101.6
OC(COCc1ccccc1)Cn1c2ccccc2c2ccccc21 (stereo not drawn) | 94.1
CCn1cc(C(=O)NN)c(=O)c2cc(F)c(N3CCCC3)cc21 | 100.2
N/C(=N\c1nc(=O)c2ccccc2s1)NC(=O)c1ccc(Cl)c(Cl)c1 | 100.0
CCC(C)(C)NC(=O)COc1ccc2c(C)cc(=O)oc2c1 | 102.5
N=C(N)Sc1cn(CCNC(=O)c2ccccc2)c2ccccc12 | 108.4
CCN(CC)Cn1cnc2c(SC)ncnc21 | 110.0
CC1(C)CC(=O)C=C(NC(=O)Nc2ccccc2)C1 | 102.1
COC(=O)c1ccc(C(=O)Nc2ccc3nc(-c4ccccn4)[nH]c3c2)cc1 | 100.2
CN1CCN(c2ccc(NS(=O)(=O)c3cccc4nonc34)cc2)CC1 | 103.0
Nc1nccc(-c2ccc(Oc3ccc(Cl)cc3)cc2Cl)n1 | 76.4*
CCC(=O)c1c(OCC(N)=O)ccc2c(C)cc(=O)oc12 | 89.8
CC1CCc2nc3ccc(S(=O)(=O)N4CCC(C(=O)N5CCCC5)CC4)cc3c(C(=O)O)c2C1 (stereo not drawn) | 105.8
CCOC(=O)CCc1n[nH]c(=O)[nH]c1=O | 101.5
SMILES | VACV E9 pol inh
Cc1ccc(C(=O)NCc2ccc3[nH]c4c(c3c2)CCCC4)cc1C | 103.3
Clc1ccc2oc(-c3ccccc3)cc(=NCc3ccco3)c2c1 | 89.5
O=C(Nc1ccccc1)C1c2cccc[n+]2CC(=O)N1c1ccccc1 (stereo not drawn) | 103.2
O=C(c1ccno1)N1CCN(C2c3ccccc3-c3ccccc32)CC1 | 102.3
CN(C)CC(O)Cn1c2ccccc2c2ccccc21 (stereo not drawn) | 81.4
Cc1ccc2oc(-c3ccccc3)c(CN3CCOCC3)c(=O)c2c1 | 97.8
O=S(=O)(/C=C/c1ccccc1)Nc1ccc(F)cc1 | 76.5*
COC(=O)c1c2c(n3ccc(C)cc13)C(=O)c1ccccc1C2=O | 95.9
CCOc1ccc2nc(SCC)[nH]c2c1 | 127.3
COc1ccc2c(C)cc(Cl)nc2c1 | 90.6
COc1ccc(C2=NS(=O)(=O)N(C)C(C(=O)N3CCC(C(N)=O)CC3)=C2)cc1 | 69.6*
Cc1ccc(C)n1C(CC(=O)O)c1ccc(F)cc1 (stereo not drawn) | 81.6
N#Cc1ccc(Cl)cc1NC(=O)CSC(=O)c1ccccc1 | 97.1
CN(C(=O)CSc1nc2ncccc2[nH]1)c1ccccc1 | 103.0
c1ccc(-c2nnc(COc3ccc4ccccc4c3)o2)cc1 | 100.4
CCOC(=O)c1cc(-c2ccnn2S(=O)(=O)c2cccc(C(F)(F)F)c2)on1 | 69.3*
Cc1cccc(Nc2cc(C)nc3ccccc23)c1 | 76.9*
CN(C)C=Nc1ncc2c([nH]c3ccccc32)c1C#N | 88.7*
COc1cccc(N(Cc2ccc(C)cc2)C2=NC3CS(=O)(=O)CC3S2)c1 (stereo not drawn) | 68.1*
CCCCC(=O)Oc1cc(-c2ccccc2)c2oc(=O)sc2c1 | 100.4
COc1ccc2cc3cc(C(=O)NCCN4CCN(c5ccccc5F)CC4)oc3nc2c1 | 96.0
Cc1ccc(C)n1C(CC(=O)O)c1ccc(C#N)cc1 (stereo not drawn) | 105.7
Clc1ccc2oc(-c3cccnc3)nc2c1 | 100.3
N#Cc1c(-c2ccccc2)cc(-c2ccccc2)nc1N | 99.8
Cc1ccc(S(=O)(=O)NCC(O)Cn2c3ccccc3c3ccccc32)cc1 (stereo not drawn) | 100.0
SMILES | VACV E9 pol inh
O=C(NCc1ccccc1)c1ccccc1NS(=O)(=O)c1ccc(F)cc1 | 101.2
COc1cc2ccc3c(CCN(C)C)cc(OC)c(OC)c3c2cc1OC | 60.9*
Cc1ccc(NC(=O)Cc2c[nH]c3ccccc23)cc1 | 103.2
COc1cc(OC)cc(-n2c(=O)c3sccc3n(CC(=O)c3ccc(Cl)cc3)c2=O)c1 | 101.1
Cc1nc(NC2=NCN(Cc3ccccc3)CN2)nc2ccccc12 | 73.4*
COC(=O)[C@@H](N)CCCN=C(N)N[N+](=O)[O-] | 99.7
CC1CCCCN1c1nc(-c2ccccc2O)nc2ccccc12 (stereo not drawn) | 100.3
CC(=O)n1c2ccccc2c2ccccc21 | 67.2*
Cc1ccc(S(=O)(=O)NC(=O)N2CCCN(c3ccc(C(F)(F)F)cn3)CC2)cc1 | 91.5
COc1ccc2cc(C3SC(C)C(=O)N3C3CCCO3)c(Cl)nc2c1 (stereo not drawn) | 99.9
Nc1ccc(-c2cn3ccccc3n2)cc1 | 100.6
CC(C)c1ccc(C2Nc3ccccc3S(=O)(=O)N2Cc2ccccc2)cc1 (stereo not drawn) | 94.3
COC(=O)c1ccccc1NC(=O)CSc1nc2ccccc2nc1C | 102.4
O=C(CSC1=NCCN1)NC(c1ccccc1)c1ccccc1 | 90.5
CCN(CC)CCOc1ccc2c(c1)C(=O)c1cc(OCCN(CC)CC)ccc1-2 | 29.8*
Cn1ncc(C(=O)CC#N)c1C(F)(F)F | 93.9
c1ccc(CCn2c3ccccc3c3nc4ccccc4nc32)cc1 | 95.6
CCOc1ccc2nc(NN)sc2c1 | 22.5*
O=C(COc1ccc(Cl)cc1)NCCn1ccc2ccccc21 | 98.0
Cc1cc(O)c(CN2CCN(C)CC2)c2oc(=O)c3ccccc3c12 | 81.4*
N#Cc1ccc(COc2cnc3ccccc3n2)cc1 | 101.9
Cc1ccnc(NC(=O)c2cc(-c3ccc(C)c(C)c3)n[nH]2)c1 | 92.4
Cc1cc(-c2nc(-c3ccnn3S(=O)(=O)c3cccc(C(F)(F)F)c3)cs2)no1 | 101.0
COc1ccc(C=Nc2ccccc2C(=O)O)cc1 | 99.7
